This is a sample that favours compounds with a hit; in the whole collection about 1.6% have one here.
KCNQ2 pot: potentiators of rat KCNQ2 potassium channel | O88943 | CHO-K1 KCNQ2, FluxOR thallium flux fluorescence; stronger effect = higher value | B-score at 10 µM | 310,000 compounds, 0.54% hits | AID 2239;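 active means fluorescence ratio B-score at least 3 SD of library B-scores, with initial fluorescence B-score within 3 of them, cut at about 5.3 in these data; same plate scores as AID 2156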;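 further: B-score of peak minus minimum over baseline fluorescence ratio after K+ and Tl+ stimulus; positive B-score means potentiation of KCNQ2 with more thallium influx and brighter signal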
KCNQ2 block: blocks the rat KCNQ2 potassium channel; B-score at 10 µM; AID 2156; CHO-K1 KCNQ2, FluxOR thallium flux, 20 min; stronger effect = lower value; 310,000 compounds, 1.1% hits; O88943;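 active means fluorescence ratio B-score at most minus 3 library SDs, with starting brightness B-score within 2 library SDs, cut at about -5.5 in these data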
KCNQ2 block conf: confirmation of rat KCNQ2 potassium channel inhibitors | shares compounds with KCNQ2 block | KCNQ2-expressing cells, thallium flux, inhibition; stronger effect = lower value | activity change, negative = inhibition, % at 10 µM | 1,000 compounds, 57% hits | AID 493025;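 further: 0% = vehicle wells and values are ratio percent relative to vehicle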
KCNQ1 spec: selectivity of KCNQ2 inhibitors against human KCNQ1; shares compounds with KCNQ2 block; activity change, negative = inhibition, % at 10 µM; 1,000 compounds, 15% hits; KCNQ1-expressing cells, FluxOR thallium flux fluorescence; stronger effect = lower value;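 active means activity change at least 3 SD of negative controls below their mean in both duplicate wells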;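 further: CHO cells stably transfected with KCNQ1 and depolarized by potassium stimulus; peak minus minimum fluorescence over baseline after thallium addition; 0% = vehicle negative control and -100% = blank without thallium stimulus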
Target sequence (P51787 whole entry, looked up): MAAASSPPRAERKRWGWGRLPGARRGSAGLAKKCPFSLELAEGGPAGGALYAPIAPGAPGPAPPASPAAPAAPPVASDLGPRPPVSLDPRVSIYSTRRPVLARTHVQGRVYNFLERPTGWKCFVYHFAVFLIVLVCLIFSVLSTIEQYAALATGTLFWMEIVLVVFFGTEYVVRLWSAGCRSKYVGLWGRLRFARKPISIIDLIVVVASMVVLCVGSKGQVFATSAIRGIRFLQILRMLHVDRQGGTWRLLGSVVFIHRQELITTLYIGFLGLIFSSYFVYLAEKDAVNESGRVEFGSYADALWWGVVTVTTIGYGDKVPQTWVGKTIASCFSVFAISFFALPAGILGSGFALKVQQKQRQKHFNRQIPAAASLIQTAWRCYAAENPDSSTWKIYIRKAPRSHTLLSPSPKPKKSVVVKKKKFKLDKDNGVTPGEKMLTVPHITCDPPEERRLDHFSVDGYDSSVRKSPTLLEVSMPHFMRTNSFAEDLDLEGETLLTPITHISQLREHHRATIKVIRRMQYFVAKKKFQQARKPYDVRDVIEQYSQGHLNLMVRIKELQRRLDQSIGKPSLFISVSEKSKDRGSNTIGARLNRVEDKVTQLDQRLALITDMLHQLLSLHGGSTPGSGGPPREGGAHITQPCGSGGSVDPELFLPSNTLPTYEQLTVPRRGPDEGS
CHO Tl ctr: activity in parental CHO cells lacking KCNQ2. activity change, % at 10 µM. 1,000 compounds, 14% hits. shares compounds with KCNQ2 block. thallium flux counter-screen; stronger effect = lower value. AID 493029;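 further: 0% = vehicle negative controls with stimulus buffer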
KCNQ2 inh confirm: rat KCNQ2 inhibition confirmed by electrophysiology | shares compounds with KCNQ2 block | KCNQ2-expressing cells, automated patch clamp current | calls only at 10 µM | 550 compounds, 49% hits | AID 588531
An asterisk follows results filed as active; i = inactive; · = not tested or not shown; + = active, no number. Unless noted, how the calls were made is not given here.

SMILES | KCNQ2 pot | KCNQ2 block | KCNQ2 block conf | KCNQ1 spec | CHO Tl ctr | others
CSc1nc(Cl)c(Cc2ccc(OCC(C)C)cc2)c(N2CCOCC2)n1 | -6.8 | -6.8* | -24%* | i | i | KCNQ2 inh confirm=i
CCn1cc(C2=NC(C)CO2)c2ccccc21 (configuration not stated) | 0.41 | i | · | · | ·
COc1cc(NC(=O)c2csc(-c3ccncc3)n2)cc(C(=O)Nc2cccc(C(F)(F)F)c2)c1 | -6.9 | -6.9* | -20%* | i | i | KCNQ2 inh confirm=i
O=C1CC(c2ccccc2)CC(O)=C1C=NCCN1CCN(Cc2ccccc2)CC1 (configuration not stated) | 1.9 | i | · | · | ·
CC(NC(=O)C12CC3CC(C)(CC(C)(C3)C1)C2)c1ccncc1 (configuration not stated) | 0.79 | i | · | · | ·
Clc1ccc(CSc2cc3c(nn2)-c2ccccc2CC3)cc1 | -10 | -10* | -38%* | -41%* | -28%* | KCNQ2 inh confirm=i
COc1cc(N2N=C(c3ccccc3)CC2c2ccccc2)c(C=O)cc1C=O (configuration not stated) | · | i | · | · | ·
O=C(NC(NCC1CCCO1)C(Cl)(Cl)Cl)c1cccc2ccccc12 (configuration not stated) | -8.6 | -8.6* | i | i | i
O=C(O)c1ccccc1S(=O)(=O)CC(=O)N1CCCCC1 | 1 | i | · | · | ·
O=C(CCN1CCc2ccccc2C1)c1ccc2c(c1)OCCO2 | -8.3 | -8.3* | -16%* | i | i | KCNQ2 inh confirm=+
Cc1ccc(NC(=O)CCC(=O)c2cccs2)c(O)c1 | · | i | · | · | ·
COc1cc(C(=O)Nc2c(C)cc(C)cc2C)c(Br)c(OC)c1OC | -8.8 | -8.8* | i | i | i
CCOC(=O)N1CCN(CC(O)COc2ccccc2[N+](=O)[O-])CC1 (configuration not stated) | · | i | · | · | ·
O=C(NCc1ccccc1)C1CC(=O)N(C2CCCCC2)C1 (configuration not stated) | · | i | · | · | ·
CCCn1nc([N+](=O)[O-])c(C(C#N)c2nc3ccccc3o2)c(Cl)c1=O (configuration not stated) | · | i | · | · | ·
Cc1cc2cc3c(=O)[nH]c(=O)[nH]c3nc2cc1C | 0.43 | i | · | · | ·
Cc1ccc(NCCC(=O)c2cccs2)cc1C | -6.7 | -6.7* | i | i | i
CSc1nc(N)n2nc(-c3ccccc3)cc2n1 | 0.1 | i | · | · | ·
COCCCNC(=O)CC1C(=O)N(Cc2ccccc2)C(C)c2nc3ccccc3n21 (configuration not stated) | · | i | · | · | ·
COc1ccc(CCNC(=O)c2cc(-c3ccco3)nc3ccccc23)cc1 | -8.2 | -8.2* | -27%* | i | i | KCNQ2 inh confirm=+
CCOc1ccc2c(c1)-c1c(ssc1=S)C(C)(C)N2C(=O)c1ccco1 | -8.8 | -8.8* | i | i | i
Cc1sc(-n2c(C)ccc2C)c(C#N)c1C | · | i | · | · | ·
CCC(=O)N(CCC(Cc1ccccc1)c1ccc2c(c1)OCO2)Cc1ccccc1F (configuration not stated) | · | i | · | · | ·
CCNC(=O)COc1ccc(/C=N/NC(=O)c2cccnc2)cc1OC | 0.09 | i | · | · | ·
O=S(=O)(Nc1nc2ccccc2nc1Cl)c1cccc(C(F)(F)F)c1 | 0.04 | i | · | · | ·
SMILES | KCNQ2 pot | KCNQ2 block | KCNQ2 block conf | KCNQ1 spec | CHO Tl ctr | others
CC1(c2ccccc2)NC(=O)N(CC(=O)Nc2ccccc2C(=O)N2CCCCC2)C1=O (configuration not stated) | 0.1 | i | · | · | ·
O=C(N/N=C/c1cccc(Oc2ccc([N+](=O)[O-])cc2[N+](=O)[O-])c1)c1cncc(Br)c1 | · | i | · | · | ·
CCCCn1c2c(c(=N)c3ccccc31)CCC2 | · | i | · | · | ·
CC(C)(C)N1CC(c2nc3ccccc3n2Cc2ccc(Cl)cc2)CC1=O (configuration not stated) | -7.1 | -7.1* | -27%* | i | i | KCNQ2 inh confirm=+
C=CSc1sc(Cl)c(N(CC)CC)c1[N+](=O)[O-] | · | i | · | · | ·
O=S(=O)(/N=C(/Nc1ccc(Cl)cc1Cl)c1ccccc1)c1cccs1 | 1.5 | i | · | · | ·
Cc1ccc(/C=C/C(=O)N2CCN(c3ccc(F)cc3)CC2)o1 | · | i | · | · | ·
CN(C)c1cc(N/N=C/c2ccc(Cl)cc2)nc(N(C)C)n1 | -8.6 | -8.6* | i | i | i
O=C(CN1CCN(Cc2ccccc2)CC1)N1CCCc2ccccc21 | 0.64 | i | · | · | ·
COc1ccc(N=C(c2ccccc2)c2c(C)[nH]n(-c3ccccc3)c2=O)c(OC)c1 | · | i | · | · | ·
Cc1ccccc1NC(=O)c1ccccc1N(C)S(=O)(=O)c1ccccc1 | -7.6 | -7.6* | -20%* | i | i | KCNQ2 inh confirm=+
CCCn1c(CNC(=O)Cc2ccccc2)nc2ccccc21 | -6.7 | -6.7* | i | i | i

From PubChem BioAssay
